Measured values from the supplement of paper PMC6555819.

Legend:
Experiment in all cases: PBM binding z-score (relative to random genomic background probes); higher = stronger binding; sequences stand for … in GC…GCGATTGACAGCGTAGAATGAAGG
[1] = system: FXR:RXRa (NR concentration 270 nM, RXRa partner concentration 90 nM)
Outline: (§1)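 Binding z-scores take random background probes as their reference. They come from custom Agilent 4×180K protein-binding microarrays incubated 1 h with ligand-free nuclear receptor dimers, with antibodies against each partner (one per run) detecting binding. Scanned fluorescence was regression-normalized.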

[2] = system: LXRa:RXRa (NR concentration 270 nM, RXRa partner concentration 90 nM)
Outline: as §1

[3] = system: LXRa homodimer (NR concentration 270 nM)
Outline: as §1

[4] = system: LXRb:RXRa (NR concentration 270 nM, RXRa partner concentration 90 nM)
Outline: as §1

[5] = system: LXRb homodimer (NR concentration 270 nM)
Outline: as §1

[6] = system: PPARa:RXRa (NR concentration 270 nM, RXRa partner concentration 90 nM)
Outline: as §1

[7] = system: PPARg:RXRa (NR concentration 180 nM, RXRa partner concentration 90 nM)
Outline: as §1

[8] = system: PPARg:RXRa 270nM:90nM, anti-RXR (NR concentration 270 nM, RXRa partner concentration 90 nM)
Outline: as §1

[9] = system: PPARg:RXRa 30nM:10nM, anti-RXR (NR concentration 30 nM, RXRa partner concentration 10 nM)
Outline: as §1

[10] = system: PPARg:RXRa 90nM:30nM, anti-RXR (NR concentration 90 nM, RXRa partner concentration 30 nM)
Outline: as §1

[11] = system: PPARg:RXRa DBDmut IVT, anti-RXR (DBD mutation: RXRa K156A/R161A, NR concentration 270 nM, RXRa partner concentration 90 nM)
Outline: as §1

[12] = system: PPARg:RXRa IVT, anti-PPARg (NR concentration 270 nM, RXRa partner concentration 90 nM)
Outline: as §1

[13] = system: PPARg DBDmut:RXRa IVT, anti-PPARg (DBD mutation: PPARg1 K132A/R137A, NR concentration 270 nM, RXRa partner concentration 90 nM)
Outline: as §1

[14] = system: PPARg DBDmut IVT, anti-PPARg (DBD mutation: PPARg1 K132A/R137A, NR concentration 270 nM)
Outline: as §1

[15] = system: PPARg homodimer (NR concentration 180 nM)
Outline: as §1

[16] = system: PXR:RXRa (NR concentration 270 nM, RXRa partner concentration 90 nM)
Outline: as §1

[17] = system: PXR homodimer (NR concentration 270 nM)
Outline: as §1

[18] = system: RARa:RXR (NR concentration 270 nM, RXRa partner concentration 90 nM)
Outline: as §1

[19] = system: RARa homodimer (NR concentration 270 nM)
Outline: as §1

[20] = system: RARb:RXRa (NR concentration 270 nM, RXRa partner concentration 90 nM)
Outline: as §1

Sequence | PBM binding z-score [1] | PBM binding z-score [2] | PBM binding z-score [3] | PBM binding z-score [4] | PBM binding z-score [5] | PBM binding z-score [6] | PBM binding z-score [7] | PBM binding z-score [8] | PBM binding z-score [9] | PBM binding z-score [10] | PBM binding z-score [11] | PBM binding z-score [12] | PBM binding z-score [13] | PBM binding z-score [14] | PBM binding z-score [15] | PBM binding z-score [16] | PBM binding z-score [17] | PBM binding z-score [18] | PBM binding z-score [19] | PBM binding z-score [20]
TCTTATAGGTAAATGCTAGGTGAAAGTCCGATCT | 1.33 | 1.6 | 0.477 | 1.11 | 0.669 | 1.27 | 0.531 | 2.5 | 3.79 | 3.41 | 3.93 | 2.62 | 1.31 | 1.13 | 1.1 | 0.946 | 0.588 | 1.4 | 1.65 | 0.769
AGAATGCGGTTACCAAAGATCAGGGAAACGCTTG | -0.546 | 1.96 | -0.607 | -0.204 | -0.992 | 0.0564 | 0.562 | 0.104 | -0.151 | -0.17 | -0.0849 | -0.0394 | -0.888 | -0.42 | -0.659 | -0.382 | -0.939 | -0.221 | -0.366 | 0.18
CAAACTAGGTAACAGAGGTCAAAGTCCGTGCGTA | 5.29 | 6.1 | 7.34 | 5.38 | 1.74 | 5.84 | 6.67 | 6.35 | 3.97 | 5.74 | 6.99 | 6.88 | 1.9 | 1.28 | 4.37 | 6 | 3.25 | 6.67 | 1.62 | 4.11
CCTACTGGGCCAACGGTCATTGATTCCAATGCTC | 0.0438 | -0.079 | 0.674 | -0.198 | -0.607 | 2.53 | 5.23 | 6.24 | 4.4 | 5.61 | 3.68 | 4.73 | -0.311 | -0.326 | 0.249 | -0.304 | 0.00743 | -0.143 | -0.558 | 1.37
GCTCGGAGGACAAGGTCAGACCTTTGTCCGTAGA | 2.03 | 2.52 | -0.219 | 1.95 | 0.0255 | 3.08 | 1.88 | 2.61 | -0.0164 | 1.74 | -0.401 | 1.17 | -0.273 | -0.216 | 0.937 | 2.18 | -0.193 | 2.61 | -0.422 | 3.67
ACAGACAGGTGATGAAGGTACCTCAGGCTATCAT | -0.309 | -0.187 | -0.266 | -0.411 | -0.507 | -0.132 | 0.682 | -0.0814 | 0.3 | -0.00206 | -0.0914 | 0.0194 | 0.29 | 0.042 | -0.0635 | -0.279 | 0.235 | 0.00944 | -0.363 | -0.00921
TAGCCTAGGTCAATCAGGGGCCAGTATAGAAAGC | 3.77 | 2.77 | 0.313 | 2.59 | 0.0516 | 3.34 | 2.24 | 2.28 | 0.674 | 1.76 | 1.74 | 2.75 | -0.205 | 0.00211 | 1.32 | 2.04 | -0.411 | 3.2 | -0.673 | 3.89
ATCTCTAGGTAACCAAGTTCACTGAATGCCGAAC | 0.969 | 1.87 | 2 | 1.58 | 1.09 | 2.25 | 1.1 | 1.54 | 0.634 | 1.2 | 3.89 | 3.32 | 0.487 | 1.47 | 1.17 | 3.1 | 3.34 | 1.64 | 0.615 | 1.9
CCTATTAGTTGACCATATGGGCAACCGAAGCTCG | 0.27 | 0.454 | 0.368 | 0.353 | 0.853 | -0.034 | 0.453 | 0.317 | -0.521 | -0.00655 | 0.421 | 1.14 | 0.935 | 0.461 | 0.842 | 0.0373 | 0.489 | 0.314 | 1.68 | 0.652
TCTAGTTGGTCAAAGGTCCCACACTCGAAATGCG | 1.07 | 1.18 | 0.135 | 1.26 | 0.288 | 3.33 | 6.7 | 7.21 | 6.42 | 7.55 | 2.94 | 3.27 | 0.799 | 1.15 | 1.16 | 0.98 | -0.0577 | 1.49 | 1.06 | 1.67
GCTTGCGGGTCAAAGGTTATAGCATGAATAGAAT | 7 | 5.1 | 0.347 | 5.46 | -0.491 | 7.24 | 11.2 | 9.57 | 9.43 | 9.99 | 6.08 | 6.75 | 0.506 | 0.0418 | 2.11 | 6.07 | 0.118 | 7.94 | 0.537 | 4.53
CCGCGGAGGACAACAGGAGGTCAGAGCTGCCAGA | 1.23 | 2.08 | 1.98 | 1.49 | -0.659 | 2.17 | 0.34 | 0.0732 | -0.523 | -0.778 | 0.131 | 0.105 | -1.44 | -1.52 | 2.29 | 2.44 | 0.34 | 2.5 | 0.536 | 3.04
AGTCAAAGTTCGCTAGGTAACGTAAGATTCAGCT | 0.102 | 0.248 | -0.0137 | 0.158 | -0.513 | 0.793 | 1.64 | 2.36 | 0.554 | 1.85 | 0.109 | 1.13 | 0.0923 | 0.244 | 0.129 | 0.563 | 0.141 | 0.661 | 0.175 | 2
TCATATAGGTAAATGCTAGGTGCAAGTCCGATCT | 0.626 | 0.526 | 0.11 | 0.195 | 0.0143 | 1.05 | 0.562 | 2.08 | 3.84 | 2.96 | 3.77 | 1.96 | 1.24 | 0.918 | 0.912 | 0.511 | 0.449 | 0.897 | 0.586 | 0.263
TCTAGTTGGTCACGGCGGTCACACACGACGGGTA | 0.993 | 1.08 | 0.832 | 0.799 | 0.516 | 1.39 | 1.12 | 1.99 | 3.11 | 2.43 | 2.36 | 3.13 | 1.09 | 1.25 | 1.16 | 0.555 | 0.174 | 0.871 | 0.669 | 2.52
